# Assays:
# Test in all cases: PBM binding z-score (relative to random genomic background probes); higher = stronger binding; sequences stand for … in GC…GCGATTGACAGCGTAGAATGAAGG
# [1] = test system: PPARg:RXRa DBDmut IVT, anti-RXR (DBD mutation: RXRa K156A/R161A, NR concentration 270 nM, RXRa partner concentration 90 nM)
# In short: (§1)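 Scanned fluorescence from custom Agilent 4×180K protein-binding microarrays was regression-normalized. Binding z-scores use random background probes as reference. Ligand-free nuclear receptor dimers were incubated on the arrays for 1 h and detected with antibodies against each partner (one per run).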
# [2] = test system: PPARg:RXRa IVT, anti-PPARg (NR concentration 270 nM, RXRa partner concentration 90 nM)
# In short: as §1
# [3] = test system: PPARg DBDmut:RXRa IVT, anti-PPARg (DBD mutation: PPARg1 K132A/R137A, NR concentration 270 nM, RXRa partner concentration 90 nM)
# In short: as §1
# [4] = test system: PPARg DBDmut IVT, anti-PPARg (DBD mutation: PPARg1 K132A/R137A, NR concentration 270 nM)
# In short: as §1
# [5] = test system: PPARg homodimer (NR concentration 180 nM)
# In short: as §1
# [6] = test system: PXR:RXRa (NR concentration 270 nM, RXRa partner concentration 90 nM)
# In short: as §1
# [7] = test system: PXR homodimer (NR concentration 270 nM)
# In short: as §1
# [8] = test system: RARa:RXR (NR concentration 270 nM, RXRa partner concentration 90 nM)
# In short: as §1
# [9] = test system: RARa homodimer (NR concentration 270 nM)
# In short: as §1
# [10] = test system: RARb:RXRa (NR concentration 270 nM, RXRa partner concentration 90 nM)
# In short: as §1
# [11] = test system: RARb homodimer (NR concentration 270 nM)
# In short: as §1
# [12] = test system: RARg:RXRa (NR concentration 270 nM, RXRa partner concentration 90 nM)
# In short: as §1
# [13] = test system: RARg homodimer (NR concentration 270 nM)
# In short: as §1
# [14] = test system: RXRa DBDmut IVT, anti-RXR (DBD mutation: RXRa K156A/R161A, NR concentration 90 nM)
# In short: as §1
# [15] = test system: RXRa homodimer (NR concentration 180 nM)
# In short: as §1
# [16] = test system: THRa:RXRa (NR concentration 90 nM, RXRa partner concentration 90 nM)
# In short: as §1
# [17] = test system: THRa homodimer (NR concentration 90 nM)
# In short: as §1
# [18] = test system: VDR homodimer (NR concentration 270 nM)
# In short: as §1
Sequence,PBM binding z-score [1],PBM binding z-score [2],PBM binding z-score [3],PBM binding z-score [4],PBM binding z-score [5],PBM binding z-score [6],PBM binding z-score [7],PBM binding z-score [8],PBM binding z-score [9],PBM binding z-score [10],PBM binding z-score [11],PBM binding z-score [12],PBM binding z-score [13],PBM binding z-score [14],PBM binding z-score [15],PBM binding z-score [16],PBM binding z-score [17],PBM binding z-score [18]
AGAATGAGGTTATATGTAGATCAGGGAAGAAAGT,3.28,2.52,1.48,1.02,1.32,1.2,0.891,1.75,1.37,1.57,1.34,1.69,1.09,1.74,2.1,2.44,1.22,1.24
CATACGGGGTCAGCTAGGCCAGAGTAGGGACGGC,2.55,4.45,1.49,1.86,2.4,4.79,0.529,5.51,0.858,4.84,4,6.37,6.46,3.01,7.61,3.98,1.61,3.27
TCTATTAGTTGATTAGGGCATCCGAAACAGCGGA,2.14,1.16,0.865,0.919,1.28,0.607,0.652,0.754,1.52,0.788,0.405,0.611,0.418,1.08,0.604,0.428,0.317,0.435
AGAACTAGGGCAATGAGTTGATAGCACGGGTGGC,7.38,6.72,1.02,0.615,0.447,0.226,0.366,0.000604,0.238,1.31,0.411,0.47,0.889,0.324,0.422,0.157,-0.177,1.02
ACAGACAGGTCAGTGAAGGTAACTCAGCTGGACG,0.901,1.22,-0.0695,-0.218,0.397,1.57,-0.149,1.78,0.123,3.51,2.48,3.33,4.21,0.616,2.23,3.86,-0.151,-0.256
GCTAGTTGGTCAGTAAAAAGTCACACACCGGTCG,0.793,0.0874,0.0294,0.69,0.862,0.0868,-0.328,0.255,0.758,0.863,1.33,0.522,0.701,0.212,0.223,0.00328,-0.343,0.168
CCTCCGAGGACAGAAGGTCAGAGCTGTCCGCTTT,-0.16,0.312,-1.35,-1.76,2.39,1.76,0.0922,2.49,1.09,3.23,3.67,3.52,3.34,0.589,2.37,2.76,1.17,0.494
AGAACGACGGCACGCTGAGTTGATAGCAGAGTAG,-0.407,-0.737,-0.755,-1.05,-0.628,-0.462,0.0818,-0.447,-0.252,-0.524,-0.983,-0.171,-0.213,-0.569,-0.1,-0.601,-1.14,-0.198
GCGACTGGAGCAAAGCAGGTTACCATAAGGTTGG,1.03,0.463,-1.39,-1.59,0.00968,-0.101,-0.667,0.372,-0.65,-0.192,0.0117,-0.319,-0.395,-0.723,0.0642,1.75,-0.495,-0.492
GCGACTTGGGCATCAGCAGGTTACCATAACTTAA,-0.319,-0.238,-1.02,-0.802,-0.13,-0.0644,-0.495,0.232,-0.904,0.00104,-0.0318,-0.252,-0.319,-0.131,-0.00546,0.236,0.128,-0.321
CCGAGTAGATTATGGGGCATTCAGGCAACGGTGA,0.855,1,-0.628,-0.679,0.156,-0.457,0.0578,-0.525,-0.197,0.0647,0.0129,-0.113,0.0692,0.349,-0.0432,0.271,-0.141,-0.481
TAGCCTAGGTCATGCGGGCCTGTATAGTGTCGGC,1.65,2.76,-0.075,-0.309,0.586,1.27,-0.864,2.14,-0.78,3.55,2.91,3.78,4.07,0.686,2.87,3.03,1.05,-0.143
CGTCCAAGGTCAAAGGTCAGAGAAGAGATGACGG,4.12,6.13,1.12,0.47,3.77,7.04,1.67,8.89,1.92,5.97,5.36,8.94,8.33,3.99,10.6,4.84,2.39,3.54
CTCGAAAGGTCGGTTGCGGTGAGTATACGGATAA,0.303,0.901,0.157,0.202,0.797,1.4,-0.173,1.62,-0.203,2.92,1.91,2.44,2.59,1.06,2.06,3.27,-0.0628,0.294
TCATATAGATAAAAGGTGAAAGTCGGTGTGGTAA,3.23,2.25,0.674,0.805,1.56,1.12,0.535,1.83,1.65,1.73,1.53,1.23,0.872,2.07,2.41,1.24,0.0496,0.309
TAAGACAGGTGAAGGTAACTCAGGTACGCAGTCG,0.644,1.64,0.53,0.465,0.394,0.257,0.588,0.526,0.631,1.51,0.812,0.869,0.994,-0.391,0.793,1.48,0.449,0.487
